Experimental data as given in PubChem BioAssay (Tox21).
Inconclusive results are not listed. Entries that show only a call come without a potency. Values without a mark were called inactive. Active and inactive are the calls of the source. Calls follow the shape of the dose curve; as a rule, active = well fitted cell-killing curve with a large enough effect in the repeat runs; inconclusive = weak or mixed curves; inactive = flat fitted curve, though single readings scatter.

Experiment: qHTS RealTime-Glo MT Cell Viability Assay in HepG2 cells - 8 hour (AID 1224873); also: nearly all actives have a fitted effect of over 55% in size
Settings: RealTime-Glo luminescence; series mostly up to 76.8 µM
Excerpt: National Center for Advancing Translational Sciences [NCATS]
NIH Chemical Genomics Center [NCGC]
U.S. Environmental Protection Agency [EPA]
National Institutes of Environmental Health Sciences [NIEHS]
National Toxicology Program [NTP]
U.S. Food and Drug Administration [FDA]
Measure of cell viability is critical in the cell-base assay. Analysis of cell viability is necessary for the characterization of cell responses to cytotoxic drugs and environmental stress. A RealTime-Glo MT Cell Viability Assay to monitor cell viability in real time of continues cell culture during 40 hours of compound treatment was used to screen Tox21 10K library compounds in HepG2 cells. The RealTime-Glo MT Cell Viability Assay is a nonlytic, homogeneous, bioluminescent method to measure cell viability in real time using a simple, plate-based method. The assay involves adding NanoLuc luciferase and a cell-permeant prosubstrate to cells in culture. Viable cells reduce the proprietary prosubstrate to generate a substrate for NanoLuc luciferase. This substrate diffuses from cells into the surrounding culture medium, where it is rapidly used by the NanoLuc Enzyme to produce a luminescent signal. The signal correlates with the number of viable cells, making the assay well suited for cytotoxicity studies.
Tox21 Assay Protocol Summary:
The mixture of HepG2 cell suspension and reagents were dispensed at 600cells/6 ul/well in 1536-well tissue culture treated black solid bottom plates using a Multidrop dispenser. After the assay plates were incubated at a 37 C/5% CO2 incubator for 5 hours, 23 nL of compounds dissolved in DMSO, positive and negative controls was transferred to the assay plate by a pintool work station. The plates were incubated at 37 C for 40 hours. The luminescence intensity were measured at 0h, 8h, 16h, 24h, 32h and 40h time points using ViewLux plate reader during compound treatment.
Potency is read from the fitted curve at half-maximal effect.

Structure (SMILES)	Potency	viability change, negative = cytotoxic
CCCCCCCN	inactive	–
CCCCC(CC)COC(=O)COc1ccc(Cl)cc1Cl (stereo not given)	inactive	–
Brc1c2ccccc2cc2ccccc12	inactive	–
CC1(c2ccccc2)OC(C(=O)O)=CC1=O (stereo not given)	inactive	–
C=CCOc1ccccc1OCC(O)CNC(C)C (stereo not given)	inactive	–
CCCCCCCCCCCCCCCCOS(=O)(=O)O	inactive	–
CCCCc1ncc(/C=C(\Cc2cccs2)C(=O)O)n1Cc1ccc(C(=O)O)cc1	inactive	–
C/C(=C(\CCOP(=O)(O)O)SC(=O)c1ccccc1)N(C=O)Cc1cnc(C)nc1N	–	2.94% [at 6.97 µM]
Clc1ccc(Cn2c(CN3CCCC3)nc3ccccc32)cc1	inactive	–
CC1=CCCC(C)(C)C12CCC(C)O2 (stereo not given)	inactive	–
Nc1ccccc1S(=O)(=O)c1ccccc1	inactive	–
CCCC(=O)Nc1ccc(O)c(C(C)=O)c1	inactive	–
Cc1ncc(CO)c(C=O)c1O	inactive	–
O=C1C(O)=C(O)C(=O)C(O)=C1O	inactive	–
C=C1[C@H]2CC[C@@H]3[C@H]2C(C)(C)CCC[C@]13C	inactive	–
C/C=C(/C(=C/C)c1ccc(OC(C)=O)cc1)c1ccc(OC(C)=O)cc1	inactive	–
C[C@H](CCC(=O)O)[C@H]1CC[C@H]2[C@@H]3CC[C@@H]4C[C@H](O)CC[C@]4(C)[C@H]3C[C@H](O)[C@]12C	inactive	–
CC(CC=O)c1ccccc1 (stereo not given)	inactive	–
CCC(Cl)CCC(Cl)C(Cl)CC(Cl)C(Cl)C(Cl)CCl (stereo not given)	inactive	–
CC(C)(C)OCC1CO1 (stereo not given)	inactive	–

Structure (SMILES)	Potency	viability change, negative = cytotoxic
CCOC(=O)Cc1cccc2ccccc12	inactive	–
CC(C)O.CC(C)O.CCOC(=O)/C=C(\C)O.CCOC(=O)/C=C(\C)O.[Ti]	inactive	–
NCC(=O)CCC(=O)O	inactive	–
NCc1ccccc1Sc1ccccc1CO	inactive	–
COC(=O)C1=C(C)NC(COC(N)=O)=C(C(=O)OC(C)C)C1c1cccc(Cl)c1Cl (stereo not given)	23.9 µM (active)	–
C[N+]1(C)CCC(OC(=O)C(O)(c2ccccc2)C2CCCC2)C1 (stereo not given)	inactive	–
O=C1[C@H]2CCCC[C@H]2C(=O)N1CCCCN1CCN(c2nsc3ccccc23)CC1	inactive	–
CNC(=O)CN(CCN(CCN(CC(=O)[O-])CC(=O)NC)CC(=O)[O-])CC(=O)[O-].O.[Gd+3]	inactive	–
CCOC(=O)c1cccnc1	inactive	–
O=[N+]([O-])c1cccc(S(=O)(=O)O)c1	inactive	–
S=C([S-])NCCNC(=S)[S-].[Mn+2]	inactive	–
CCCCCCCCO[C@@H]1O[C@H](CO)[C@@H](O)[C@H](O)[C@H]1O	inactive	–
CCCCO	inactive	–
CCCCOC(=O)CCCCCCCC(=O)OCCCC	inactive	–
CCN(CC)CCOC(=O)C(c1ccccc1)C1CCCCC1 (stereo not given)	inactive	–
O=C1c2ccccc2S(=O)(=O)N1CCCCN1CCN(c2ncccn2)CC1	inactive	–
CN1Cc2cc(C(=O)N3CCC(C4CCNCC4)CC3)ccc2NC(CC(=O)O)C1=O (stereo not given)	inactive	–
CN(C)CCOC(c1ccccc1)c1ccc(Br)cc1 (stereo not given)	inactive	–
C[C@@H](c1ncncc1F)C(O)(Cn1cncn1)c1ccc(F)cc1F (stereo not given in full)	inactive	–
COC(=O)c1ccc(I)cc1S(=O)(=O)NC(=O)Nc1nc(C)nc(OC)n1	inactive	–
